From PubChem BioAssay AID1851 (National Center for Advancing Translational Sciences (NCATS), 2009) come the findings set out here.

Structures are written as SMILES. Hit rate of the full screen: of about 16,000 compounds, about 2,600 (16%) were called active. Inconclusive results (about 20%) are left out. Only a sample is shown. A number with no mark means an inactive call. The call rests on the fitted dose curve; in most records, active means well fitted curve in the direction sought with a large enough effect; inconclusive means small, poorly fitted or top-dose-only effect, or effect the other way; inactive means no such curve, though single readings can be large or run the other way.

One may read the AC50 as the midpoint of the concentration-response curve, whichever way the signal moves.
On the % scale 0 is the no-effect control and ±100 the full control effect.

For the test, the target named is Cytochrome P450 2D6 (Homo sapiens) (UniProt P10635). In words: Cytochrome panel assay with activity outcomes. The conditions noted are these: recombinant CYP, pro-luciferin dealkylation, luminescence, p450-cyp2d6; series mostly up to 57.1 µM.
Cytochrome P450 2D6 (Homo sapiens), sequence (P10635 whole entry, looked up): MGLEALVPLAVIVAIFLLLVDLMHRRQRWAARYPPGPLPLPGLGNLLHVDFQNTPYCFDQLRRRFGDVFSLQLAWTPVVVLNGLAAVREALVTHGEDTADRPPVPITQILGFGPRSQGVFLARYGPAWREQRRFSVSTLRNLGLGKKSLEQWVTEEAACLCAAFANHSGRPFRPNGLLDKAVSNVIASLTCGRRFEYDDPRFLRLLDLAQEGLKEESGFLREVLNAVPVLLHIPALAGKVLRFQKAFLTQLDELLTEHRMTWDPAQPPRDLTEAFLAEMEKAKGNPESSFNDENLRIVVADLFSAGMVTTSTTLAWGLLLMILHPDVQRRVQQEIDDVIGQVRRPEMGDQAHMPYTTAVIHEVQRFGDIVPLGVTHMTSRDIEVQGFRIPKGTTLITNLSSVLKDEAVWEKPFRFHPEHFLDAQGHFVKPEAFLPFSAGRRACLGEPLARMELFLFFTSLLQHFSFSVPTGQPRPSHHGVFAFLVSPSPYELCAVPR
Turning to `COc1cccc(Nc2ncc3nc(CCc4ccccc4)c(=O)n(CCC#N)c3n2)c1`, the AC50 result is “inactive”.

As for `COc1ccccc1CC(=O)Nc1cc2oc3ccccc3c2cc1OC`, the AC50 entry is “inactive”.

Consider `CN(C(=O)CCCOc1ccc2[nH]c(=O)ccc2c1)C1CCCCC1`, for which the AC50 result was “inactive”.

Turning to `COc1ccc(C(=O)N2CCC3(CC2)CN(C(=O)Nc2ccccc2)C3)cc1`, the AC50 entry is “inactive”.

On to `CCc1ccc(C(=O)N2CCC(c3nc4ccccc4s3)CC2)cc1`, for which the AC50 result was “inactive”.

Take `NCCS`: the AC50 entry is “inactive”.

Take `CC1(C)Cc2c(sc3c2C(=O)N(c2ccccc2)C2=NCCN23)CS1`: the AC50 result was “inactive”.

On to `CC1=CC(=O)c2ccccc2C1=O`, for which the AC50 is 7.94 µM (active).

Consider `Cc1ccc(S(=O)(=O)c2nc(S(=O)(=O)c3ccc(C)cc3)c(NCc3ccco3)s2)cc1`, for which the AC50 entry is “inactive”.

Take `CCCCN1C(=O)C(NC(=O)CC(C)C)(C(F)(F)F)C2=C1CC(C)(C)CC2=O` (stereo unspecified): the AC50 result is “inactive”.

Take `Cc1nc(SCC(=O)c2ccc(Cl)s2)c2oc3ccccc3c2n1`: the AC50 result is “inactive”.

On to `Cn1c(=O)c2c(nc(NCCNc3nc4c(c(=O)n(C)c(=O)n4C)n3C)n2C)n(C)c1=O`, for which the activity, negative = inhibition was 14.2% [at 11.4 µM].

As for `O=C(Nc1ccc(Cl)cc1)c1cnc(-c2ccccc2)nc1-c1ccccc1`, the AC50 result is “inactive”.

Consider `C=C[C@@]1(C)CC(=O)[C@@]2(O)[C@@]3(C)[C@@H](O)CCC(C)(C)[C@@H]3[C@H](O)[C@H](OC(C)=O)[C@@]2(C)O1`, for which the AC50 entry is “inactive”.

On to `O=c1cnc2cnc(Oc3cccc(Cl)c3)nc2n1C[C@H]1CCCO1`, for which the AC50 result is “inactive”.

As to `CCCCc1cc2ccccc2c(OCCN(C)C)n1`, the AC50 was 2 µM (active).

Take `O=C(O)c1ccccc1C(=O)NCc1ccc(F)cc1`: the AC50 result is “inactive”.

As to `N#CC(c1ccc(Cl)cc1)c1nc2ccccc2nc1C(F)(F)F` (stereo unspecified), the AC50 entry was “inactive”.

With `COc1ccc(NC(=O)CSc2nnc(Cc3cccn3C)n2CCc2ccccc2)c(OC)c1`, the AC50 is 3.98 µM (active).

As to `COC(=O)C/C=C\[C@@H](C)[C@@H](/C=N\OC[C@@H]1O[C@H](c2ccccc2)C=C[C@@H]1Oc1ccc(OC)cc1)OC`, the activity, negative = inhibition was -17.7% [at 11.4 µM].

Turning to `O=c1c(-c2cccc(Cl)c2)nc2cncnc2n1C1CC1`, the AC50 entry was “inactive”.

As for `COc1ccc(-c2cc(C(F)(F)F)n3ncc(C(=O)NCC4CCCO4)c3n2)cc1OC` (stereo unspecified), the AC50 entry was “inactive”.

Regarding `CC1(C)CC2(CC(C)(C(=O)CSc3nc4ccccc4s3)OC2=O)C(=O)O1` (stereo unspecified), the AC50 entry was “inactive”.

With `CN(NC(=O)NN)c1ncc(C(F)(F)F)cc1Cl`, the AC50 entry is “inactive”.

With `Cc1nc2c(C)cccn2c1/C(O)=C1\C(=O)C(=O)N(CCN2CCOCC2)C1c1cccs1` (stereo unspecified), the AC50 entry is “inactive”.

On to `O=C(O)c1ccc(CSc2nc3ccccc3o2)cc1`, for which the AC50 result was “inactive”.

With `CC(C)CN(CC#N)CC(C)C`, the activity, negative = inhibition is 1.21% [at 11.4 µM].

Consider `Cc1ccc(NC(=O)NNC(=O)Cn2nc(-c3ccccc3)c(-c3ccccc3)c(C#N)c2=O)cc1`, for which the AC50 entry is “inactive”.

With `O=C(NNC(=O)c1cc2cc3ccccc3nc2s1)c1cccc(Cl)c1`, the AC50 result was “inactive”.

Consider `C=CCNC(=O)c1onc(CSc2ccc(F)cc2)c1C(=O)O`, for which the AC50 result was “inactive”.

Regarding `CCc1ccc2[nH]c(O)c(N=Nc3nc(-c4ccccc4)cs3)c2c1`, the AC50 result is “inactive”.

Turning to `O=C(Nc1cccc(-c2nc3ncccc3o2)c1)c1sc2cc(Cl)ccc2c1Cl`, the AC50 entry was “inactive”.

As for `COc1cccc(/C=N/n2c(=S)n(C)c3cc(C)c(C)cc32)c1OC`, the AC50 entry is “inactive”.

Take `O=C(Nc1ccccc1)N1CCCC2(CCNCC2)C1`: the AC50 entry was “inactive”.

With `CC(=O)O[C@]1(C(C)=O)CC[C@@H]2[C@@H]3C=C(C)C4=CC(=O)CC[C@@]4(C)[C@H]3CC[C@]21C`, the AC50 result was “inactive”.

On to `CC(=O)c1c(N2CCC(C(N)=O)CC2)nc(=S)n(-c2ccccc2)c1C`, for which the AC50 entry is “inactive”.

As for `CN(CCC(=O)O)S(=O)(=O)c1ccccc1`, the activity, negative = inhibition is 4.74% [at 11.4 µM].

`COc1ncc2nc(-c3cccs3)c(=O)n(C)c2n1`: the AC50 result is “inactive”.

As to `O=[N+]([O-])c1ccc2nc(-c3ccc(Cl)cc3)n(OCc3ccccc3)c2c1`, the AC50 entry is “inactive”.

Regarding `COc1cc(-c2nnc(COC(=O)c3c4c(nc5ccccc35)CCCC4)o2)cc(OC)c1OC`, the AC50 result is “inactive”.

Regarding `CCCNC(=O)NS(=O)(=O)c1ccc(Cl)cc1`, the AC50 result is “inactive”.

Turning to `COc1ccc2[nH]cc(CCNc3nc(-c4ccoc4)nc4ccccc34)c2c1`, the AC50 is 12.6 µM (active).

Regarding `CSC1=N/C(=C\c2ccc3c(c2)OCO3)C(=O)S1`, the AC50 entry was “inactive”.

As to `CCCCNCCOCCOc1ccc(C)cc1[N+](=O)[O-]`, the AC50 was 2 µM (active).

Turning to `N#Cc1cc(-c2ccc(Cl)cc2)cnc1Sc1ccccc1`, the AC50 result was “inactive”.

Regarding `CCCN(CCC)S(=O)(=O)c1ccc(C(=O)O)cc1`, the AC50 entry is “inactive”.

Consider `O=C(C[N+]1(c2ccccc2)CCOCC1)c1ccccc1`, for which the activity, negative = inhibition is -6.92% [at 11.4 µM].

As to `CCCCNC(=O)C1C2C=CC3(CN(Cc4ccccc4Cl)C(=O)C13)O2` (stereo unspecified), the AC50 entry was “inactive”.

On to `CCOC(=O)C1=C(C)Nc2ncnn2C1c1cccnc1` (stereo unspecified), for which the AC50 result is “inactive”.

Regarding `Cc1ccc(S(=O)(=O)Oc2ccc(/C=C(/NC(=O)c3ccccc3)C(=O)Nc3ccccc3)cc2)cc1`, the AC50 entry was “inactive”.

For `COc1ccc(-c2c(C)oc3c(CN4CCN(CCO)CC4)c(O)ccc3c2=O)cc1OC`, the AC50 entry was “inactive”.

Regarding `CCOC(=O)c1cccc(NC(=O)COc2ccc([N+](=O)[O-])cc2)c1`, the AC50 is 1.41 µM (active).

`Cc1cc(NC(=O)C2=C(O)c3ccccc3S(=O)(=O)N2C)no1`: the activity, negative = inhibition was -6.72% [at 25.6 µM].

`Cc1ccc(S(=O)(=O)/C(C#N)=C/c2c(N3CC(C)OC(C)C3)nc3ccccn3c2=O)cc1` (stereo unspecified): the AC50 entry is “inactive”.

Turning to `Cn1c(-c2ccc(CN3CCCCC3)o2)nc2ccccc21`, the AC50 result was “inactive”.

As for `CN(C)c1ncc2nc(-c3ccc(F)cc3)c(=O)n(C)c2n1`, the AC50 entry was “inactive”.

With `Cc1cccc(C(=O)N2CCN(c3ccc([N+](=O)[O-])c(NCc4ccco4)c3)CC2)c1`, the AC50 result was “inactive”.

`CC(C)CC(C(=O)NCC1CCCO1)N(C(=O)Cn1nnc(-c2ccc(F)cc2)n1)c1ccccc1F` (stereo unspecified): the AC50 was 20 µM (active).

As for `CC(C)C(=O)NCCn1ccc2ccccc21`, the AC50 result was “inactive”.

For `C[C@@](N)(Cc1ccc(O)c(O)c1)C(=O)O`, the AC50 result was “inactive”.

On to `Cc1ccccc1/C=N\NC(=O)c1csnn1`, for which the AC50 entry was “inactive”.

As for `Cc1ccc(C(C2C(=O)CC(C)(C)CC2=O)C2C(=O)CC(C)(C)CC2=O)s1`, the AC50 entry is “inactive”.

Turning to `COCCCNC(=O)c1c(N)n(/N=C/c2ccccn2)c2nc3ccccc3nc12`, the AC50 result is “inactive”.

As for `COc1ccc(C(=O)Nc2cccc(/C(C)=N/NC(=O)c3ccc([N+](=O)[O-])cc3)c2)cc1OC`, the AC50 entry was “inactive”.

As to `S=c1[nH]nc(-c2ccncc2)n1CC1CCCO1` (stereo unspecified), the AC50 result was “inactive”.

For `COc1ccc(N2C(N)=NC(N)=NC2(C)C)cc1`, the AC50 was 14.1 µM (active).

For the molecule `c1ccc(-c2cccc(N3CC[C@@]4(CCCNC4)C3)c2)cc1`, the AC50 is 10 µM (active).

As for `CC(C)(C)NC(=O)Cn1nnc(-c2ccccc2NC(=O)c2cnccn2)n1`, the AC50 entry was “inactive”.

`Cc1cc(NC(=O)c2ccc(S(=O)(=O)N(C)C)cc2)n(-c2ccccn2)n1`: the AC50 result is “inactive”.

As for `CC(=O)CSc1nnc(Cc2ccc([N+](=O)[O-])cc2)o1`, the AC50 result was “inactive”.

For the molecule `CCCCc1ccc(NC(=S)NCc2cccs2)cc1`, the AC50 was 4.47 µM (active).

Take `COCCOC(=O)C1=C(C)NC(=O)N(C(C)=O)C1c1ccc(Cl)cc1` (stereo unspecified): the AC50 result is “inactive”.

On to `CN(C)S(=O)(=O)c1ccc(NC(=O)COC(=O)c2ccccn2)cc1`, for which the AC50 result is “inactive”.

`CC(=O)N1CCN(c2ccc(NC(=O)c3ccc(C)cc3)cc2)CC1`: the AC50 entry was “inactive”.

As for `Cc1ccc2cc(CCNC(=O)c3ccc(Br)o3)c(=O)[nH]c2c1`, the AC50 entry is “inactive”.

As for `CC(=O)c1cc2c(cc1NC(=O)CCCC(=O)O)OCO2`, the AC50 entry is “inactive”.

`Cc1ccc(C)c(NC(=O)C2(C)CC3c4ccccc4C2c2ccccc23)c1` (stereo unspecified): the AC50 was 0.2 µM (active).

As for `CNc1csc(C)c(C)c1=O`, the AC50 entry is “inactive”.

Consider `O=S(=O)(NCc1cc(-c2ccccc2Cl)no1)c1ccc(Cl)cc1`, for which the AC50 was 12.6 µM (active).

Take `CCOC(=O)Cc1csc(NS(=O)(=O)c2ccccc2)n1`: the AC50 entry is “inactive”.

Regarding `O=[N+]([O-])c1ccc(/C=N/Nc2cc(Cl)nc(-c3ccccc3)n2)cc1`, the AC50 result is “inactive”.

Regarding `C[C@H]1CN(CCO)CCN1c1ccccc1`, the activity, negative = inhibition is 11.2% [at 11.4 µM].

Take `CCOc1cc(/C=N/NC(=O)c2cc(C)[nH]n2)ccc1OC(=O)c1ccc([N+](=O)[O-])cc1`: the AC50 entry is “inactive”.

Take `Cc1ccc2nc(NC(=O)COC(=O)c3ccc(Br)o3)sc2c1`: the AC50 is 15.8 µM (active).

As for `CCn1c(SCC(=O)Nc2sc3c(c2C(N)=O)CCC(C)C3)nnc1-c1ccco1` (stereo unspecified), the AC50 entry is “inactive”.

Regarding `COc1ccc(NC(=S)Nc2ncccc2C)c(OC)c1`, the AC50 entry is “inactive”.

`CCCCCCCCn1cc(C(C)=O)c(=O)[nH]c1=O`: the AC50 result is “inactive”.

As for `O=C(c1ccc(Oc2ccc(C(F)(F)F)cn2)cc1)N1CCN(c2ccccc2)CC1`, the AC50 result was “inactive”.

As for `CCc1cc2c(nc1CC)CCN(CC/C(C)=N/O[C@@H]1O[C@H](COC(C)=O)[C@H](OC(C)=O)[C@H](OC(C)=O)[C@H]1OC(C)=O)C2`, the AC50 is 3.98 µM (active).

With `O=C(N/C(=C\c1cccs1)C(=O)N1CCCCCC1)c1ccccc1`, the AC50 result was “inactive”.

Turning to `Cc1cc2c(cc1S(N)(=O)=O)S(=O)(=O)CCC2`, the AC50 result is “inactive”.

For `CC[n+]1c(P(=O)([O-])c2ccccc2)[nH]c2ccccc21`, the AC50 result was “inactive”.

As for `CCc1cc2c(NCc3ccco3)ncnc2s1`, the AC50 was 17.8 µM (active).

As for `CCNc1ncc2nc(-c3cccs3)c(=O)n(Cc3cccc(OC)c3)c2n1`, the AC50 entry is “inactive”.

Consider `Oc1cc2c(cc1O)[C@H](c1ccccc1)CNCC2`, for which the AC50 entry is “inactive”.

For `N#Cc1cccc(NC(=O)N2CCCC3(CCN(C(=O)c4ccco4)CC3)C2)c1`, the AC50 entry is “inactive”.

Turning to `Cc1ccc(-c2[nH]n3c(=O)c4c(nc3c2C)CCCC4)cc1`, the AC50 was 25.1 µM (active).

As for `CCOc1ccc2nc3cc(N=Nc4ccc(N)nc4N)ccc3c(N)c2c1`, the activity, negative = inhibition is -4.78% [at 11.4 µM].

For the molecule `O=C1NCCCC1C(=O)Nc1ccccc1C(F)(F)F` (stereo unspecified), the AC50 entry is “inactive”.

With `CCn1c(=O)cc(OCC(=O)Nc2cccnc2)c2ccccc21`, the AC50 is 6.31 µM (active).

For the molecule `COCC(=O)N1CCC2(CCN(Cc3ccncc3)CC2)CC1`, the AC50 is 6.31 µM (active).
